Rows were chosen to be rich in hits. Some 22% of all compounds tested hit in one or more screens of this group.
CYP2C9 act: activators of human CYP2C9. 96,000 tested, 1.4% active. activation factor at 5 µM. recombinant CYP2C9, luciferin-H conversion, luminescence; active compounds read high; factor 1 = untreated enzyme, 0 = blocked. P11712;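 active means activation factor of 2 or more for CYP2C9 at a 5 µM dose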
Target sequence (P11712 whole entry, looked up): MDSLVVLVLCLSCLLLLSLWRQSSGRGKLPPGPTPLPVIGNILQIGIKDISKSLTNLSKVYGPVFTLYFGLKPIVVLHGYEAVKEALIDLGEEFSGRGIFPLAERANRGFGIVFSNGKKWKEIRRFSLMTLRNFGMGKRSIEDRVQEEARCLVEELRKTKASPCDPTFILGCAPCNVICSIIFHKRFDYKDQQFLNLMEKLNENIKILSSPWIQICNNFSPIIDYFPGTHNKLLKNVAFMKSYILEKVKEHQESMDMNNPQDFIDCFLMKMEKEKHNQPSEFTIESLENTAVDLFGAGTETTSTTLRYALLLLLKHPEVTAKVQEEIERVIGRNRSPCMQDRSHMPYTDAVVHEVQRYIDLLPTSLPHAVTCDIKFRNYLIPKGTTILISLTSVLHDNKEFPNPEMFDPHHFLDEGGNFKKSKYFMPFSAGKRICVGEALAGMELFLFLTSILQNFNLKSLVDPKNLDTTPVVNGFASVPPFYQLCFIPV
CYP2C19 act: cytochrome P450 2C19 (human) activation; AID 1025; activation factor at 5 µM; 96,000 tested, under 10 active; recombinant CYP2C19, luciferin-H EGE luminescence; active compounds read high; 0 = fully inhibited enzyme, 1 = untreated enzyme;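 active means activation factor of at least 2 at 5 µM in the primary screen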
CYP2C19 inh: human CYP2C19 inhibition; P33261; CYP2C19 Supersomes, luciferin-H EGE luminescence, 30 min; inhibition, % at 5 µM; 96,000 tested, 21% active; AID 778;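 active means CYP2C19 inhibition above a set limit at 5 µM in the primary screen, cut at about 50% in these data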
CYP2C9 inh: inhibitors of human CYP2C9 | CYP2C9 Supersomes, luciferin-H conversion, luminescence | 96,000 tested, 20% active | P11712 | inhibition, % at 5 µM;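 active means blocking of liver enzyme CYP2C9 beyond about 50% at 5 µM, limit read from the data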
Measles CPE: protection of cells from measles virus; Measles virus-infected cells, CPE protection, absorbance; protection (pct of control), % at 4 µM; 140,000 tested, 1.5% active; AID 841; in the data active means protection mostly above about 24%, no sharp cut-off; inactive means mostly below about 26%
Large screens that a line does not name were inactive.

CCNC(=O)N1c2ccc(OCC)cc2C(C)=CC1(C)C	CYP2C19 inh 67, CYP2C9 inh 50
CN(C(=S)NC(=O)CCCOc1ccc(Cl)cc1Cl)c1ccccc1	none
CCOc1ccc(NC(=O)CSc2nnc(-c3ccccc3)n2N)cc1	none
CCNC(=O)c1cc(Cl)ccc1OC	none (no result: CYP2C9 act, CYP2C19 act, CYP2C19 inh, CYP2C9 inh)
Cc1ccc(OCC(=O)N/N=C/c2cn[nH]c2-c2ccc(Cl)c(Cl)c2)cc1	CYP2C9 inh 52
Cc1cc(O)c(C(C)C)cc1NS(=O)(=O)c1ccccc1	CYP2C19 inh 86.3
COc1ccc(CNC(=O)C(c2ccco2)N(Cc2ccccc2)C(=O)Cc2cccs2)cc1 (centres undefined)	none (no result: CYP2C9 act, CYP2C19 act, CYP2C19 inh, CYP2C9 inh)
CCCCSc1nc2c(c(C(F)(F)F)c1C#N)CCC2	none
COc1ccc(Cl)cc1C(=O)NCC(C)C	CYP2C9 act 3.1
CN1C(=O)/C(=C2\SC(N3CCCCCC3)=NC2=O)c2ccccc21	CYP2C9 act 2.7
CCOC(=O)c1c(/N=C/C2=C(O)CC(C)(C)CC2=O)sc(C)c1C	Measles CPE 52.0 (no result: CYP2C9 act, CYP2C19 act, CYP2C19 inh, CYP2C9 inh)
Cc1ccc(C2(CC(=O)Nc3nccs3)CCOC(C(C)C)C2)cc1 (centres undefined)	none (no result: CYP2C9 act, CYP2C19 act, CYP2C19 inh, CYP2C9 inh)
CCOc1ccc(-n2c(SCC)nc3c(c2=O)SCC3)cc1	none
S=C(N/N=C/c1ccccc1)N1CCOCC1	none (no result: CYP2C9 act, CYP2C19 act, CYP2C19 inh, CYP2C9 inh)
CCCCNC(=O)CSc1nc2ccc(N3CCOCC3)cc2c(=O)n1CCc1ccccc1	none (no result: CYP2C9 act, CYP2C19 act, CYP2C19 inh, CYP2C9 inh)
CC(C)(Oc1ccc(Cl)cc1)C(=O)OCn1nnc2ccccc2c1=O	CYP2C9 inh 51
Cn1nc(C(=O)NCc2cccnc2)c2ccccc2c1=O	CYP2C19 inh 77.6, CYP2C9 inh 59.6
CCN(c1ccccc1)S(=O)(=O)c1ccc(OCc2c(C)noc2C)cc1	CYP2C19 inh 72, CYP2C9 inh 86
O=C(COC(=O)c1ccccc1Nc1cccc(C(F)(F)F)c1)NCc1ccco1	CYP2C9 inh 58
Cc1ccc(SCc2c(C#N)c3ccccc3n2C)cc1	none (no result: CYP2C9 act, CYP2C19 act, CYP2C19 inh, CYP2C9 inh)
Cc1ccc(Nc2ncccc2C(N)=O)cc1[N+](=O)[O-]	none (no result: CYP2C9 act, CYP2C19 act, CYP2C19 inh, CYP2C9 inh)
COc1ccc(CCNC(=O)CCCn2c(SCC#N)nc3ccccc3c2=O)cc1OC	CYP2C9 inh 65
O=C(NNC(=S)Nc1cccc(C(F)(F)F)c1)c1cccc(Cl)c1	none (no result: CYP2C9 act, CYP2C19 act, CYP2C19 inh, CYP2C9 inh)
Cc1cc(C)c2nc(N3CCCN(C(=O)c4ccco4)CC3)c(C#N)cc2c1	CYP2C19 inh 73, CYP2C9 inh 87
COc1cc(C(=O)NC(=S)Nc2cccc(-c3cc4ccccc4oc3=O)c2)cc(OC)c1OC	CYP2C9 inh 68
Cc1ccc(S(=O)(=O)N(C)C)cc1NC(=O)[C@H](Cc1ccccc1)N1C(=O)c2ccccc2C1=O	none (no result: CYP2C9 act, CYP2C19 act, CYP2C19 inh, CYP2C9 inh)
Cc1ccc(C)c(N(CC(=O)NCCSCc2ccco2)S(C)(=O)=O)c1	CYP2C19 inh 80.9, CYP2C9 inh 88.3
O=C(Nc1nc2ccc(Cl)cc2s1)[C@@H]1CCCN1C(=O)c1cccs1	none (no result: CYP2C9 act, CYP2C19 act, CYP2C19 inh, CYP2C9 inh)
COc1ccc(-n2c(Cc3cccn3C)nnc2SCC(=O)N2CCCc3ccccc32)cc1	none
C/C=C(\CS(=O)(=O)c1ccccc1)S(=O)(=O)c1ccccc1	CYP2C19 inh 87
Cc1ccc(NC(=S)C2=C(O)c3sccc3N(C)S2(=O)=O)cc1	CYP2C9 inh 95
CCC(=O)N(Cc1ccc(S(N)(=O)=O)cc1)C1CC(=O)N(c2ccc(OC)cc2)C1=O (centres undefined)	none
CCNS(=O)(=O)c1ccc(NS(=O)(=O)c2cc(C)ccc2C)cc1	CYP2C19 inh 64, CYP2C9 inh 97
Cc1ccc2c(c1)cc(CN(Cc1ccc3c(c1)OCO3)C(=O)c1cnccn1)c1nnnn12	none
CCOc1ccc(N(CC(N)=O)S(=O)(=O)c2ccc(F)cc2)cc1	none
CCCCOc1ccc(-c2nc(=S)[nH][nH]2)cc1	none
S=C(c1ccc(-c2ccc(Cl)cc2Cl)o1)N1CCCCC1	CYP2C19 inh 62.0, CYP2C9 inh 72.3
O=c1ccn(-c2cccc(C(F)(F)F)c2)nc1-c1ccn(-c2ccccc2F)n1	CYP2C9 inh 69.3
COc1ccc([N+](=O)[O-])cc1NC(=O)c1ccc(C)o1	none (no result: CYP2C9 act, CYP2C19 act, CYP2C19 inh, CYP2C9 inh)
Cc1ccc(N(Cc2cc(=O)[nH]c3ccccc23)C(=O)c2ccco2)cc1	none
CCOC(=O)c1c(-c2ccc(C)o2)csc1NC(=O)CN1CCN(CC)CC1	none
O=C(O)C1CCCCC1C(=O)Nc1cccc2ccccc12 (centres undefined)	none (no result: CYP2C9 act, CYP2C19 act, CYP2C19 inh, CYP2C9 inh)
Cc1ccc(S(=O)(=O)N(CCC#N)C2CCCCC2)c2nsnc12	none (no result: CYP2C9 act, CYP2C19 act, CYP2C19 inh, CYP2C9 inh)
O=C(Cn1cc(C(=O)C2CC2)c2ccccc21)NCc1ccc2c(c1)OCO2	CYP2C19 inh 81
Cc1ccccc1CS(=O)(=O)Cc1ccc(C(=O)NCc2cccnc2)o1	CYP2C19 inh 78
CCOC(=O)N1CCN(C(=O)CSc2nnc(-c3ccccc3OC)o2)CC1	CYP2C9 act 2.2
CCCC(=Nc1ccc(N)cc1)C1=C(O)C(C(=O)OC)C(C)(C)CC1=O (centres undefined)	none
COc1ccccc1NC(=O)N1CCN(c2cc(-c3ccccc3)nc3ncnn23)CC1	none
COc1ccc(C(=O)O)cc1Nc1cc(C)nc2ncnn12	none
COc1ccc(S(=O)(=O)Nc2ccccc2OC)cc1C	CYP2C9 act 2.9, CYP2C19 inh 100.0
O=C(CS(=O)(=O)c1cccc(C(F)(F)F)c1)Nc1ccccc1Cl	CYP2C19 inh 60.2
Cc1cc(NC(=O)c2cc(S(=O)(=O)N3CCCCC3)ccc2C)n(-c2ccccn2)n1	CYP2C9 inh 64
O=C(CSc1nc2ccccc2o1)NCC(=O)c1ccccc1	CYP2C19 inh 61.0
CCCOc1cccc(CN2CCCCC2c2cccnc2)c1 (centres undefined)	CYP2C19 inh 92, CYP2C9 inh 83
CN1C2=NCCN2C(=O)c2ccccc21	none
CC1CCCC(NC(=O)CC2Nc3ccccc3NC2=O)C1C (centres undefined)	none
C/C(Nc1ccccc1)=C(/C#N)C(N)=O	none
CN(C)S(=O)(=O)c1cccc(COC(=O)C2=COCCO2)c1	none
Cc1nc(CCN2C(=O)c3ccccc3C2=O)cs1	CYP2C19 inh 69.7
O=C(CS(=O)(=O)c1cn(Cc2ccc(Cl)cc2)c2ccccc12)N1CCCC1	CYP2C19 inh 76, CYP2C9 inh 70
O=C(CN1C(=O)c2ccccc2C1=O)N1CCN(c2ccccn2)CC1	none
CCNC(=O)CN(c1ccc(CC)cc1)S(C)(=O)=O	none
CS(=O)(=O)N1CCCC(C(=O)NCCCN2CCN(Cc3ccccc3)CC2)C1 (centres undefined)	CYP2C9 inh 59
CC1CCN(CC(O)COC2CCC(C(C)(C)C)CC2)CC1 (centres undefined)	none

Bioassay records (PubChem)
